Assay in all cases: yeast three-hybrid, YBZ-1, SC-Leu-His + 0.5 mM 3-AT, 4 days
Common to all, as to conditions: tags: N-Gal4 AD-HA kept; label: inside an RPR1-promoter hybrid RNA with tandem MS2 sites; ssRNA

Assay [1] concerns the target PUM1 PUF domain R8-RYV (Homo sapiens, UniProt Q14671 828-1176, N1122R;Q1126V). Summed up: (§1)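 A centromeric plasmid in strain YBZ-1 co-expressed Pumilio-1 PUF domain libraries, randomized at the three base-contacting residues of each repeat, with matching RNA elements; the strain carries a LexA–MS2 coat fusion and a HIS3 reporter. After four days on SC-Leu (input) or SC-Leu-His + 0.5 mM 3-AT (selection), the repeat regions were PCR-amplified and Illumina-sequenced. The interaction score is the log change in variant frequency from input to selection, using log2 and a pseudocount of 1 where absent.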

For assay [2], the target named is PUM1 PUF domain R8-PYY (Homo sapiens, UniProt Q14671 828-1176, N1122P;Q1126Y). Summed up:
as §1

In assay [3] the target is T1, PUM1 PUF domain R6-FWT (Homo sapiens, UniProt Q14671 828-1176, N1043F;Y1044W;Q1047T).
T1 sequence: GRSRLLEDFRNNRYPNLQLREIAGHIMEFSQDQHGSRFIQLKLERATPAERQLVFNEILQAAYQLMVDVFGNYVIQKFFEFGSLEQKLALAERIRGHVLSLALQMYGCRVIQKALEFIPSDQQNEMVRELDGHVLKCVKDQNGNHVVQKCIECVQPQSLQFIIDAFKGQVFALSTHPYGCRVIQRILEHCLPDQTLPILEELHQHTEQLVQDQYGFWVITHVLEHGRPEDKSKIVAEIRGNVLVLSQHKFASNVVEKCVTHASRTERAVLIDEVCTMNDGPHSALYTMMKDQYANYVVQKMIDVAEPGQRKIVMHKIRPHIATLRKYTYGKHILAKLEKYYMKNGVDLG
Summed up:
as §1

In assay [4] the target is PUM1 PUF domain R4-EHI (Homo sapiens, UniProt Q14671 828-1176, N971E;Q975I). Summed up: as §1
Assay [5] concerns the target PUM1 PUF domain R5-GTR (Homo sapiens, UniProt Q14671 828-1176, C1007G;R1008T;Q1011R). Summed up: as §1
The target of assay [6] is PUM1 PUF domain R5-SKN (Homo sapiens, UniProt Q14671 828-1176, C1007S;R1008K;Q1011N). Summed up: as §1
The target of assay [7] is PUM1 PUF domain R3-RSV (Homo sapiens, UniProt Q14671 828-1176, C935R;R936S;Q939V). Summed up: as §1
The target in assay [8] is PUM1 PUF domain R2-LFL (Homo sapiens, UniProt Q14671 828-1176, N899L;Y900F;Q903L). Summed up: as §1
The target of assay [9] is T2, PUM1 PUF domain R6-VFH (Homo sapiens, UniProt Q14671 828-1176, N1043V;Y1044F;Q1047H).
T2 sequence: T1 sequence with F216V, W217F, T220H
Summed up: as §1

Assay [10] addresses T3, PUM1 PUF domain R6-LWE (Homo sapiens, UniProt Q14671 828-1176, N1043L;Y1044W;Q1047E).
T3 sequence: T1 sequence with F216L, T220E
Summed up:
as §1

Where a chain is given by its changes, count along the chain named.

On to “GGCUAGAACUAGUGGAUCCCCCGGCGCCCGGCGGCUCGAGCCCGGGUAAGCGUAAAUAGUCUGCAUGCCGCCGGGCGCCAUGCCUGCAGGUCGACUCUAGAAAACAUG”, for which the results for the binding signal in assay [1] and in assay [2] were 6.01 log2 enrichment (interaction score) and 3.73 log2 enrichment (interaction score), respectively.

As for “GGCUAGAACUAGUGGAUCCCCCGGCGCCCGGCGGCUCGAGCCCGGGUAAGUGUAAAUAGUCUGCAUGCCGCCGGGCGCCAUGCCUGCAGGUCGACUCUAGAAAACAUG”, the binding signal was 4.41 log2 enrichment (interaction score) in [3], 4.92 log2 enrichment (interaction score) in assay [1], 3.46 log2 enrichment (interaction score) in assay [4] and 2.84 log2 enrichment (interaction score) in [2].

Regarding “GGCUAGAACUAGUGGAUCCCCCGGCGCCCGGCGGCUCGAGCCCGGGUAAGUGUCAAUAGUCUGCAUGCCGCCGGGCGCCAUGCCUGCAGGUCGACUCUAGAAAACAUG”, the binding signal was 4.92 log2 enrichment (interaction score) in assay [5] and 1.73 log2 enrichment (interaction score) in [6].

With “GGCUAGAACUAGUGGAUCCCCCGGCGCCCGGCGGCUCGAGCCCGGGUAAGUGUAAUUAGUCUGCAUGCCGCCGGGCGCCAUGCCUGCAGGUCGACUCUAGAAAACAUG”, the binding signal in assay [7] is 3.06 log2 enrichment (interaction score).

On to “GGCUAGAACUAGUGGAUCCCCCGGCGCCCGGCGGCUCGAGCCCGGGUAAGUGUAAAAAGUCUGCAUGCCGCCGGGCGCCAUGCCUGCAGGUCGACUCUAGAAAACAUG”, for which the binding signal in assay [8] is 5.51 log2 enrichment (interaction score).

In the case of “GGCUAGAACUAGUGGAUCCCCCGGCGCCCGGCGGCUCGAGCCCGGGUAAGUGUUAAUAGUCUGCAUGCCGCCGGGCGCCAUGCCUGCAGGUCGACUCUAGAAAACAUG”, in [6], the binding signal is 2.59 log2 enrichment (interaction score).

In the case of “GGCUAGAACUAGUGGAUCCCCCGGCGCCCGGCGGCUCGAGCCCGGGUAAGUGAAAAUAGUCUGCAUGCCGCCGGGCGCCAUGCCUGCAGGUCGACUCUAGAAAACAUG”, the results for the binding signal in assay [9] and in [10] were 3.39 log2 enrichment (interaction score) and 3.79 log2 enrichment (interaction score), respectively.

The values above are taken from article PMC8384837, “Expanding the binding specificity for RNA recognition by a PUF domain”.
